Results reported in PubChem BioAssay (NCATS).
Several values for one entry are separate records, joined by “and”; a condition that tells them apart may be missing. Identical values can stand only once. Results filed as inconclusive are left out. Activity calls are given as the source filed them. Unless noted, calls follow the shape of the dose curve; as a rule, active = well fitted curve in the direction sought with a large enough effect; inconclusive = small, poorly fitted or top-dose-only effect, or another doubt; inactive = no such curve, though single readings can be large; an effect the other way counts as inactive or inconclusive.

How the values were obtained:
[1] = qHTS assay for small molecule disruptors of the mitochondrial membrane potential - 1 hr assay (AID 651754; calls by dose curve; also: % is scaled to controls: 0 for no effect and ±100 for the full control effect; nearly all actives have a fitted effect of over 35% in size)
Summary of the method: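 HepG2, 2,000 cells/well, overnight attachment; cpd or DMSO 1 hr, 37C/5% CO2; Mito-MPS dye 30 min, 37C; fluorescence monomer (490/535) and aggregate (540/590).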

[2] = qHTS assay for small molecule disruptors of the mitochondrial membrane potential - 5 hr assay (AID 651755; calls by dose curve; also: % is scaled to controls: 0 for no effect and ±100 for the full control effect; nearly all actives have a fitted effect of over 40% in size)
Summary of the method: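 HepG2 cells (2,000/well), attached overnight, exposed to compound 5 hr at 37C, then Mito-MPS dye 30 min. Fluorescence read for monomers (490/535 nm) and aggregates (540/590 nm).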

[3] = molecular target: Tumor necrosis factor (Homo sapiens) (UniProt P01375); experiment: qHTS assay to identify small molecules that stimulate Tumor Necrosis Factor-alpha (TNF-alpha) secretion (AID 651757; active = well fitted curve in the direction sought with a large enough effect in the signal ratio; the % refers to the signal ratio; also: 0% is about no effect)
Summary of the method: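 Read-out is HTRF, a TR-FRET sandwich of cryptate- and XL665-labeled anti-TNF-alpha antibodies detecting cytokine secreted by THP-1 cells. Cells had been incubated with test compounds at 37 C for 17 hrs beforehand.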

[4] = qHTS assay for environmental chemicals that activate the Aryl hydrocarbon Receptor (AhR) signaling pathway (AID 651777); settings: 1A2-DRE human hepatoma cells, luciferase, 24 h; activation: active compounds read high; also: % of control where 0% means no effect; nearly all actives have a fitted effect of over 15% in size
Summary of the method: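 Concentration–response screening used 1,200 1A2-DRE cells per well, 24 hr compound exposure (37 C, 5% CO2), and One-Glo luminescence as the AhR-driven CYP1A2 reporter signal.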

[5] = molecular target: Peroxisome proliferator-activated receptor alpha (Homo sapiens) (UniProt Q07869); experiment: qHTS assay for small molecule agonists of the peroxisome proliferator-activated receptor alpha (PPARalpha) signaling pathway (AID 651778); settings: PathHunter PPARalpha complementation, chemiluminescence, 6 h; active compounds read high; also: % of control where 0% means no effect
Summary of the method: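 Enzyme-fragment complementation assay in which ligand-bound PPARalpha translocates and forms an active enzyme that generates chemiluminescence. Cells were plated overnight, exposed to compound for 6 hr at 37 C, and then given detection reagent for 60 min at room temperature.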

[6] = molecular target: Nuclear receptor ROR-gamma (Homo sapiens) (UniProt P51449); experiment: qHTS assay for small molecule antagonists of the retinoid-related orphan receptor gamma (ROR-gamma) signaling pathway (AID 651802);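 also: luciferase reporter luminescence driven by ROR response element; series mostly up to about 92 µM; % is scaled to controls: 0 for no effect and ±100 for the full control effect; nearly all actives have a fitted effect of over 60% in size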
Summary of the method: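 CHO, TET-inducible ROR + RORE-LUC reporter, 1536-well qHTS. Compound pinned, doxycycline added, 16hr 37C/5% CO2. ONE-Glo, 30 min RT, luminescence; signal drop scored as antagonism.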

[7] = qHTS assay for small molecule agonists of the antioxidant response element (ARE) signaling pathway measured by Nrf2-dependant transcriptional activity (AID 720636; active = well fitted curve in the direction sought with a large enough effect in the repeat runs; an effect the other way counts as inactive or inconclusive;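 also: HepG2 cells with an ARE-driven luciferase reporter; % of control where 0% means no effect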)
Summary of the method: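 Attachment 6 hr at 37 C, then compound versus DMSO vehicle for 16 hr in ARE-luc HepG2 cells (1% dialyzed FBS); luminescence recorded 30 min after ONE-Glo addition at room temperature.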

[8] = qHTS assay for small molecule antagonists of the retinoid-related orphan receptor gamma (ROR-gamma) signaling pathway - cell viability counter screen (AID 720652; active = well fitted curve in the direction sought with a large enough effect in the repeat runs; an effect the other way counts as inactive or inconclusive;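 also: series mostly up to about 92 µM; compound exposure lasted 16 hr before ATP read; % is scaled to controls: 0 for no effect and ±100 for the full control effect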)
Summary of the method: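 Luminescence from CellTiter-Glo after 30 min at room temperature reported cellular ATP as the cytotoxicity measure. Cells were the CHO reporter line with doxycycline-induced ROR-gamma expression, exposed to compound for 16 hr at 37 C.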

[9] = qHTS assay for small molecule agonists of the antioxidant response element (ARE) signaling pathway measured by Nrf2-dependant transcriptional activity - cell viability counter screen (AID 720653; active = well fitted curve in the direction sought with a large enough effect in the repeat runs; an effect the other way counts as inactive or inconclusive; also: % is scaled to controls: 0 for no effect and ±100 for the full control effect); settings: ARE-bla HepG2 viability, CellTiter-Glo ATP luminescence, 16 h; active compounds read low
Summary of the method: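 ARE-bla HepG2 cells treated with compounds for 16 h at 37C; this counter screen measures viability as intracellular ATP by CellTiter-Glo luminescence after 30 min at room temperature.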

[10] = qHTS assay for cell viability of HEK293 cells (AID 743288); settings: ATP luminescence (CellTiter-Glo), 18 h, active compounds read low; also: % is scaled to controls: 0 for no effect and ±100 for the full control effect; nearly all actives have a fitted effect of over 50% in size
Summary of the method: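 The Tox21 protocol used parental HEK293 cells treated for 18 h at 37 C with compounds delivered by pintool; ATP-coupled luminescence after 30 min at room temperature gave viability.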

[11] = qHTS assay for cell viability of the p53RE-bla HCT-116 cell line (AID 743292); also: % is scaled to controls: 0 for no effect and ±100 for the full control effect; nearly all actives have a fitted effect of over 55% in size
Summary of the method: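 Compound-exposed HCT-116 (p53RE-bla) cells, 4,000 per well, were kept 16 h at 37 C following a 5 h preincubation. Cell number was estimated from total ATP by CellTiter-Glo luminescence read after 30 min at room temperature.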

[12] = molecular target: Nuclear receptor subfamily 1 group I member 2 (Rattus norvegicus) (UniProt Q9R1A7); experiment: qHTS assay for small molecule activators of the rat pregnane X receptor (rPXR) signaling pathway (AID 651751; call rule not given here; also: 0% is about no effect); settings: rPXR reporter cells, luciferase (One-Glo), 24 h
[13] = qHTS assay for small molecule activators of the human pregnane X receptor (PXR) signaling pathway (AID 720659; call rule not given here; also: 0% is about no effect)
[14] = qHTS assay to identify small molecules that stimulate interleukin-8 (IL-8) secretion (AID 651758; active = well fitted activation curve with a large enough effect in the signal ratio; the % refers to the signal ratio; also: 0% is about no effect)
Summary of the method: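 THP-1 cells (2000/well) exposed to compound 16 h at 37 C; secreted IL-8 then detected by HTRF with cryptate- and XL665-labelled anti-IL-8 antibody pair after 1-3 h at room temperature.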

Sequence of Nuclear receptor subfamily 1 group I member 2 (Rattus norvegicus) (Q9R1A7 whole entry, looked up): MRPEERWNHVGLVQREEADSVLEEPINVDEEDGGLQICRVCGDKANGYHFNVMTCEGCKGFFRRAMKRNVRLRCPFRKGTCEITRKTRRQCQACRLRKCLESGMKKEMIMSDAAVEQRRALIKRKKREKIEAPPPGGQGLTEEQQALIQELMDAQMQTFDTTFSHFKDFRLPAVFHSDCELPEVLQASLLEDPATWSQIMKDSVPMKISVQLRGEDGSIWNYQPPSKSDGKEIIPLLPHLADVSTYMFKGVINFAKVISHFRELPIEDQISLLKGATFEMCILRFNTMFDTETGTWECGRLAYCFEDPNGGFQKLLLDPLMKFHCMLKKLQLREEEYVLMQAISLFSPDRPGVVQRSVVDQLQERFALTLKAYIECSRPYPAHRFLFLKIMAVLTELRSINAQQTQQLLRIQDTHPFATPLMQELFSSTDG
Sequence of Peroxisome proliferator-activated receptor alpha (Homo sapiens) (Q07869 whole entry, looked up, the tested form may be a part): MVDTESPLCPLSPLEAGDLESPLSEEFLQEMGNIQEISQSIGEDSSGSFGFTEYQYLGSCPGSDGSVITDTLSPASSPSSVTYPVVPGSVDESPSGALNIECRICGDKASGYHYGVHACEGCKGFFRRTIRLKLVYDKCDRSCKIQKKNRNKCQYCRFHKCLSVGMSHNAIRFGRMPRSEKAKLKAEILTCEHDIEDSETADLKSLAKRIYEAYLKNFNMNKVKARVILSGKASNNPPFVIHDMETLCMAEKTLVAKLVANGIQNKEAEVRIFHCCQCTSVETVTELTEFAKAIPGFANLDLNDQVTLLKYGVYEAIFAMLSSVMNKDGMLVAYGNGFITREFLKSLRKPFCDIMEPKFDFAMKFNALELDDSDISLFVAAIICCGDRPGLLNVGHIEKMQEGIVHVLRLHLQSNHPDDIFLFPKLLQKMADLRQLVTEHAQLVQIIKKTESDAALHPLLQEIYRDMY
Sequence of Nuclear receptor ROR-gamma (Homo sapiens) (P51449 whole entry, looked up): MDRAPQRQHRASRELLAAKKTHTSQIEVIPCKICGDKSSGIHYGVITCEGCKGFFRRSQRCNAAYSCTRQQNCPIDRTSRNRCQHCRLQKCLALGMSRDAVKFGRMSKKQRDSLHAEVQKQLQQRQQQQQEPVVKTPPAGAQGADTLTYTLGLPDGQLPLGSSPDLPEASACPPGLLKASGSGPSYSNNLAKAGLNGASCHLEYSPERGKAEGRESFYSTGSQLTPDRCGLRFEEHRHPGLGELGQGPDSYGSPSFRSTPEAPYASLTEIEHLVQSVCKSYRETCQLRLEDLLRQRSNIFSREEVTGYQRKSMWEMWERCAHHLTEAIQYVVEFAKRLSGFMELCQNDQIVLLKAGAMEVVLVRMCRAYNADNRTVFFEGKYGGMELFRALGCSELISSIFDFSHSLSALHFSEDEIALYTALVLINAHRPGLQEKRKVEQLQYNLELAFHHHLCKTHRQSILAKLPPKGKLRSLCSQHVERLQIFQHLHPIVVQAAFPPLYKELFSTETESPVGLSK
Sequence of Tumor necrosis factor (Homo sapiens) (P01375 whole entry, looked up): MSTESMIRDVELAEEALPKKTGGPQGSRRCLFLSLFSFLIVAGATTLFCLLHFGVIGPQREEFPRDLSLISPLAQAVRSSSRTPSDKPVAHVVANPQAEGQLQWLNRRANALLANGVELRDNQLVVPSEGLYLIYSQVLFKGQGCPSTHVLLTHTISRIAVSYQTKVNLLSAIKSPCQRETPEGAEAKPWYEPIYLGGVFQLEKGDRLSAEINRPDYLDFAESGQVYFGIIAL

CCCCC(CC)COCC1CO1 (configuration not stated)
inactive: Potency [1] | Potency [2] | Potency [3] | activation [4] -1.2% | max response [5] -0.684% | Potency [6] | outcome [7] | Potency [8] | max response [9] -19% | max response [10] 0.479% | Potency [11] | max response [12] 9.04% | outcome [13]

CCCC(C)CO (configuration not stated)
inactive: Potency [1] | Potency [2] | Potency [3] | activation [4] -0.17% | max response [5] -5.48% | Potency [6] | outcome [7] | Potency [8] | max response [9] 13.6% | max response [10] -5.68% | Potency [11] | max response [12] 0.794% | outcome [13]

O=Cc1ccc(Cl)cc1
inactive: Potency [1] | Potency [2] | Potency [3] | Potency [14] | max response [5] -4.56% | Potency [6] | outcome [7] | Potency [8] | max response [9] 7.47% | max response [10] -6.94% | Potency [11] | max response [12] -2.77% | outcome [13]

C1CCCC1
inactive: Potency [1] | Potency [2] | Potency [3] | Potency [14] | activation [4] 0.0008% | Potency [6] | outcome [7] | max response [9] -4.11% | max response [10] 0.668% | Potency [11] | max response [12] -1.32% | outcome [13]

NC(=S)NNC(N)=S
inactive: Potency [1] | Potency [2] | Potency [3] | activation [4] 0.955% and 1.28% | max response [5] 0.409% and -1.13% | Potency [6] | outcome [7] | Potency [8] | max response [9] 1.26% and -5.12% | max response [10] -2.43% and -16.6% | Potency [11] | max response [12] -3.78% and 5.23% | outcome [13]

Nc1nc(CC(=O)O)cs1
inactive: Potency [1] | Potency [2] | Potency [3] | activation [4] -0.467% | max response [5] 1.57% | Potency [6] | outcome [7] | Potency [8] | max response [9] 4.24% | max response [10] -0.757% | Potency [11] | max response [12] -3.19% | outcome [13]

CCCOCC(C)O (configuration not stated)
inactive: Potency [1] | Potency [2] | Potency [3] | activation [4] 1.17% | max response [5] -5.25% | Potency [6] | outcome [7] | Potency [8] | max response [9] 8.24% | max response [10] 2.22% | Potency [11] | max response [12] -0.746% | outcome [13]

c1ccc2c(c1)Oc1ccccc1S2
inactive: Potency [1] | Potency [2] | Potency [3] | Potency [14] | max response [5] -0.0488% | Potency [6] | outcome [7] | Potency [8] | max response [9] 6.9% | max response [10] 0.655% | Potency [11] | max response [12] -3.68% | outcome [13]

Nc1nc2ccccc2[nH]1
inactive: Potency [1] | Potency [2] | Potency [3] | Potency [14] | activation [4] 11.9% | max response [5] -2.62% | outcome [7] | Potency [8] | max response [9] -4.79% | max response [10] -5.2% | Potency [11] | max response [12] 10.8% | outcome [13]

O=C(O)c1ccccc1C(=O)O
inactive: Potency [1] | Potency [2] | Potency [3] | Potency [14] | max response [5] 0.653% | outcome [7] | max response [9] -3.39% | max response [10] -4.91% | Potency [11] | max response [12] -4.53% | outcome [13]

CC(CCl)OC(C)CCl (configuration not stated)
inactive: Potency [1] | Potency [2] | Potency [3] | Potency [14] | max response [5] 4.09% | outcome [7] | Potency [8] | max response [9] 6.29% | max response [10] -14.3% | Potency [11] | max response [12] 2.99% | outcome [13]

CCCCC=O
inactive: Potency [1] | Potency [2] | Potency [3] | Potency [14] | max response [5] -1.36% | Potency [6] | outcome [7] | max response [9] -1.82% | max response [10] -6.95% | Potency [11] | max response [12] -1.64% | outcome [13]

CC(C)Nc1ccccc1
inactive: Potency [1] | Potency [2] | Potency [3] | Potency [14] | activation [4] 0.225% | Potency [6] | outcome [7] | Potency [8] | max response [9] -8.81% | max response [10] -1.42% | Potency [11] | max response [12] 4.55% | outcome [13]

C=Cc1ccc(C=C)cc1
inactive: Potency [1] | Potency [2] | Potency [3] | Potency [14] | activation [4] 7.35% | Potency [6] | outcome [7] | Potency [8] | max response [9] -7.35% | max response [10] -2.33% | Potency [11] | max response [12] -2.76% | outcome [13]
